This is an account of results in PubChem BioAssay (NCI).

This is part of a sample that, as a whole, favours compounds with a hit. Of some 83,000 tested, about 20% had one in any assay.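 Testing used 96-well plates and a 48-hour single-concentration exposure. Example: -40 means 40% of the starting cells died.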 Unmarked numbers belong to inactive results. The source made the active and inactive calls. The calls were made as follows: active = growth percent below 10; inactive = the rest.

Test systems include NCI-H23 lung; NCI-H226 lung; NCI-H322M lung; HOP-62 NSCLC; NCI-H460 lung; HOP-92 NSCLC; NCI-H522 lung; A549/ATCC NSCLC; 786-0 renal; COLO 205 colon; DU-145 prostate; K-562 leukemia; MALME-3M melanoma; MDA-MB-231 breast; RXF 393 renal; SF-268 CNS; SF-295 CNS; SF-539 CNS; UACC-257 melanoma; M14 melanoma.
Holding throughout (assay): NCI-60 one-dose screen, 48 h (100 = growth as untreated, 0 = no growth, -100 = all killed)
Holding throughout (details): 10 µM unless noted

Regarding `COc1ccc(C2=NN(C(=O)COc3ccc(Cl)cc3)C(O)(c3cc(F)c(Cl)cc3Cl)C2)cc1` (stereo not given), the growth with NCI-H23 lung is 96.3%; in the experiment on NCI-H226 lung, 109%; in the experiment with NCI-H322M lung, 83.4%; in the experiment on HOP-62 NSCLC, 61.8%; in the experiment with NCI-H460 lung it was 109%; with HOP-92 NSCLC, 39.4%. Also, the growth in the experiment on NCI-H522 lung is 79.5%; with A549/ATCC NSCLC, 96.4%; in the experiment with 786-0 renal, 82%; with COLO 205 colon, 101%; in the experiment with DU-145 prostate, 105%; with K-562 leukemia, 82.4%. For the same molecule, the growth in the experiment with MALME-3M melanoma is 85.8%; in the experiment with MDA-MB-231 breast it was 105%; with RXF 393 renal, 94.1%; in the experiment on SF-268 CNS it was 102%; in the experiment with SF-295 CNS, 80.6%; in the experiment with SF-539 CNS, 89.3%. Further, the growth in the experiment with UACC-257 melanoma was 98.6%; with M14 melanoma it was 85.2%.

On to `Nc1ncnc2c1c(C(F)(F)F)cn2[C@@H]1O[C@H](CO)[C@@H](O)[C@H]1O`, for which the growth was 2.27% (active) in the experiment on NCI-H23 lung; -13.8% (active) in the experiment on NCI-H226 lung; 19.5% in the experiment with NCI-H322M lung; -4.3% (active) in the experiment on HOP-62 NSCLC; 7.65% (active) in the experiment with NCI-H460 lung; -12.8% (active) in the experiment with HOP-92 NSCLC. The growth in the experiment with NCI-H522 lung was -14.1% (active); in the experiment with A549/ATCC NSCLC, 10.5%; in the experiment on 786-0 renal, 13.5%; in the experiment on COLO 205 colon, -42.1% (active); in the experiment on DU-145 prostate it was 17.9%; in the experiment on K-562 leukemia it was 5.69% (active). Moreover, the growth in the experiment on MALME-3M melanoma was -16.9% (active); in the experiment on MDA-MB-231 breast, 15.7%; in the experiment with RXF 393 renal, -45.2% (active); in the experiment with SF-268 CNS it was 7.4% (active); in the experiment on SF-295 CNS it was 7.79% (active); in the experiment on SF-539 CNS, -31.7% (active). Further, the growth with UACC-257 melanoma was -5.51% (active); with M14 melanoma it was 2.76% (active).

With `CCOC(=O)CSc1nnc(-c2cc3c([nH]c4ccccc43)c(-c3cccc(O)c3)n2)n1-c1ccc(C)cc1`, the growth is 97% in the experiment with NCI-H23 lung; 100% with NCI-H226 lung; 95.2% in the experiment on NCI-H322M lung; 88.3% with HOP-62 NSCLC; 103% in the experiment with NCI-H460 lung; 48.9% in the experiment with HOP-92 NSCLC. For the same molecule, the growth with NCI-H522 lung is 47.1%; in the experiment on A549/ATCC NSCLC it was 98.5%; with 786-0 renal, 88.7%; with COLO 205 colon, 95.1%; in the experiment with DU-145 prostate it was -0.541% (active); with K-562 leukemia it was 16.8%. For the same molecule, the growth in the experiment on MALME-3M melanoma was 80.3%; with MDA-MB-231 breast, 45%; with RXF 393 renal it was 79.5%; in the experiment on SF-268 CNS it was 74.7%; in the experiment on SF-295 CNS it was 99.9%; in the experiment with SF-539 CNS it was 78%. Moreover, the figures for the growth in the experiment with UACC-257 melanoma and in the experiment with M14 melanoma were 91.3% and 44.5%, respectively.

`CCC1S/C(=N\N=C(/C)c2ccco2)N(c2ccccc2)C1=O` (stereo not given): the growth in the experiment with NCI-H23 lung was 98.8%; with NCI-H226 lung, 122%; with NCI-H322M lung, 66.8%; in the experiment with HOP-62 NSCLC it was 106%; in the experiment on NCI-H460 lung, 93.8%; in the experiment on HOP-92 NSCLC, 40.6%. Moreover, the growth in the experiment with NCI-H522 lung is 74.7%; in the experiment on A549/ATCC NSCLC it was 104%; in the experiment with 786-0 renal it was 96.9%; in the experiment on COLO 205 colon, 117%; in the experiment with DU-145 prostate, 123%; in the experiment with K-562 leukemia it was 120%. The growth is 79.6% in the experiment on MALME-3M melanoma; 118% with MDA-MB-231 breast; 103% in the experiment on RXF 393 renal; 100% in the experiment with SF-268 CNS; 123% in the experiment on SF-295 CNS; 107% in the experiment with SF-539 CNS. The growth in the experiment with UACC-257 melanoma was 109%; with M14 melanoma, 138%.

Consider `O=C(O)c1ccc(-n2cc(/C=N/Nc3ccc(F)cc3)c(-c3cccc(C(F)(F)F)c3)n2)cc1`, for which the growth was 81% in the experiment with NCI-H23 lung; 92.5% with NCI-H226 lung; 76.5% with NCI-H322M lung; 96.1% in the experiment on HOP-62 NSCLC; 81.6% in the experiment with NCI-H460 lung; 95.9% in the experiment on HOP-92 NSCLC. In addition, the growth in the experiment with NCI-H522 lung is 36.3%; in the experiment on A549/ATCC NSCLC, 65.7%; with 786-0 renal, 79.9%; in the experiment with COLO 205 colon, 105%; in the experiment with DU-145 prostate, 81.6%; with K-562 leukemia, 11.1%. Further, the growth with MALME-3M melanoma was 88.2%; in the experiment with MDA-MB-231 breast, 87.8%; with RXF 393 renal, 101%; in the experiment on SF-268 CNS, 67%; with SF-295 CNS it was 54%; in the experiment on SF-539 CNS, 75.6%. Besides, the growth with UACC-257 melanoma was 91.2%; with M14 melanoma, 51.3%.

`COc1ccc(-c2c(C#N)cnc(N)c2-c2nc3cc(C)c(C)cc3[nH]2)cc1`: the growth in the experiment on NCI-H23 lung was 44.9%; in the experiment with NCI-H226 lung, 99.3%; in the experiment with NCI-H322M lung, 38.2%; in the experiment on HOP-62 NSCLC, 57%; in the experiment on NCI-H460 lung it was 36%; in the experiment on HOP-92 NSCLC it was 68%. Moreover, the growth in the experiment with NCI-H522 lung is 45.6%; with A549/ATCC NSCLC, 27.2%; in the experiment with 786-0 renal it was 25.8%; in the experiment on COLO 205 colon, 68.7%; in the experiment on DU-145 prostate it was 37.4%; in the experiment with K-562 leukemia it was 51.6%. Besides, the growth in the experiment with MALME-3M melanoma was 45.9%; in the experiment on MDA-MB-231 breast, 53.4%; in the experiment with RXF 393 renal, 56.6%; with SF-268 CNS, 57.1%; with SF-295 CNS, 27.3%; in the experiment on SF-539 CNS, 92%. For the same molecule, the results for the growth with UACC-257 melanoma and in the experiment on M14 melanoma were 70% and 51.2%, respectively.

On to `CC(=O)N[C@@H](CNC(=O)c1cc(NC(=O)c2cc(NC(=O)c3cc(NC(=O)c4nccn4C)cn3C)cn2C)cn1C)CC(=O)Nc1cn(C)c(C(=O)Nc2cc(C(=O)Nc3cc(C(=O)Nc4cc(C(=O)NCCCN(C)CCCNC(=O)c5cccc(C(=O)O)c5)n(C)c4)n(C)c3)n(C)c2)n1`, for which the growth in the experiment with NCI-H23 lung was 89.9%; with NCI-H226 lung, 58.4%; in the experiment with NCI-H322M lung it was 57%; in the experiment on HOP-62 NSCLC, 91.6%; in the experiment with NCI-H460 lung it was 10.6%; in the experiment with HOP-92 NSCLC it was 106%. In addition, the growth with NCI-H522 lung was 39%; in the experiment on A549/ATCC NSCLC, -10.7% (active); in the experiment with 786-0 renal, 82.7%; with COLO 205 colon, 45.1%; with DU-145 prostate, 53.3%; in the experiment on K-562 leukemia it was 105%. Besides, the growth was 122% with MALME-3M melanoma; 113% in the experiment on MDA-MB-231 breast; 97.6% in the experiment with RXF 393 renal; 95.9% in the experiment on SF-268 CNS; 47.8% in the experiment on SF-295 CNS; 107% in the experiment with SF-539 CNS. The growth in the experiment on UACC-257 melanoma was 113%; in the experiment on M14 melanoma, 89.9%.
